Data on 37 compounds can be found in PubChem BioAssay AID1345085 (National Center for Advancing Translational Sciences (NCATS), 2018).

Results filed as inconclusive are left out. Active and inactive are the calls of the source. Calls follow the shape of the dose curve; as a rule, active = well fitted cell-killing curve with a large enough effect; inconclusive = small, poorly fitted or top-dose-only effect, or effect the other way; inactive = no such curve, though single readings can be large or run the other way.
Potency is read from the fitted curve at half-maximal effect.

For this test, the system named is Jar. Briefly: Confirmatory qHTS for gynecologic anti-cancer compounds from libraries of approved drugs and bioactive compounds. Also: nearly all actives have a fitted effect of over 55% in size. Particulars: gynecologic cancer cell panel viability, ATPlite luminescence, 48 h; series mostly up to 57.6 µM. The gist of the method: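 ATPlite luminescence read-out of cell viability; IC50 from 11-point 1:3 titrations, 57.5 uM to 0.977 nM, 48 h compound exposure at 37 C, 5% CO2. Cells seeded at 1,000/well 16 h before dosing.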
For orientation: qHTS replaces the single test concentration by a dilution series.
With `Cc1nc(Nc2n[nH]c3c2CN(C(=O)NC(CN(C)C)c2ccccc2)C3(C)C)c2sccc2n1` (configuration not stated), the Potency result was “inactive”.

Regarding `OC[C@H]1O[C@@H](n2cnc3c(=S)nc[nH]c32)[C@H](O)[C@@H]1O`, the Potency was 12.2 µM (active).

In the case of `Nc1ccn([C@@H]2O[C@H](CO)[C@@H](O)C2(F)F)c(=O)n1`, the Potency entry is “inactive”.

Take `Cc1nc(N)sc1-c1ccnc(Nc2ccc(N3CCOCC3)cc2)n1`: the Potency was 3.85 µM (active).

Regarding `CC(Oc1ccc2[nH]nc(/C=C/c3cnn(CCO)c3)c2c1)c1c(Cl)cncc1Cl` (configuration not stated), the Potency entry is “inactive”.

Take `COc1ccc(OC)c(-c2nnc3ccc(-c4ccc(OC)c(O[C@@H]5CCOC5)c4)nn23)c1`: the Potency is 12.2 µM (active).

Consider `CCCCN(CCCC)C(=O)CN1C[C@H](c2ccc3c(c2)OCO3)[C@@H](C(=O)O)[C@@H]1c1ccc(OC)cc1`, for which the Potency entry is “inactive”.

As for `Cc1ccc(C(=O)Nc2ccc(CN3CCN(C)CC3)c(C(F)(F)F)c2)cc1C#Cc1cnc2[nH]ncc2c1`, the Potency entry is “inactive”.

Turning to `CCN(CC)CCNC(=O)c1c(C)[nH]c(/C=C2\C(=O)Nc3ccc(F)cc32)c1C`, the Potency was 25.1 µM (active).

In the case of `COc1cccc2c1C(=O)c1c(O)c3c(c(O)c1C2=O)C[C@@](O)(C(=O)CO)C[C@@H]3O[C@H]1C[C@H](N)[C@H](O)[C@H](C)O1`, the Potency was 1.72 µM (active).

Regarding `CCCCc1oc2ccc(NS(C)(=O)=O)cc2c1C(=O)c1ccc(OCCCN(CCCC)CCCC)cc1`, the Potency was 30.6 µM (active).

On to `COc1cc2nccc(Oc3ccc(NC(=O)C4(C(=O)Nc5ccc(F)cc5)CC4)cc3)c2cc1OC`, for which the Potency was 27.3 µM (active).

Take `Cc1[nH]c2ccccc2c1CCNCc1ccc(/C=C/C(=O)NO)cc1`: the Potency was 0.193 µM (active).

Consider `O=C(Nc1cccnc1)N1CCC(Cc2cccc(Oc3ccc(C(F)(F)F)cn3)c2)CC1`, for which the Potency is 9.68 µM (active).

Consider `CCC1C(=O)N(C)c2cnc(Nc3ccc(C(=O)NC4CCN(C)CC4)cc3OC)nc2N1C1CCCC1` (configuration not stated), for which the Potency was 0.0217 µM (active).

As to `CC(C)[C@@H](CS(=O)(=O)C(C)C)N1C(=O)[C@@](C)(CC(=O)O)C[C@H](c2cccc(Cl)c2)[C@H]1c1ccc(Cl)cc1`, the Potency is 2.73 µM (active).

As for `CNCc1ccc(-c2[nH]c3cc(F)cc4c3c2CCNC4=O)cc1`, the Potency entry is “inactive”.

For `Cc1cc(Nc2nc(N[C@@H](C)c3ccc(F)cc3)c(C#N)cc2F)n[nH]1`, the Potency was 2.73 µM (active).

For the compound `Nc1ccccc1NC(=O)c1ccc(CNc2nccc(-c3cccnc3)n2)cc1`, the Potency is 1.93 µM (active).

Consider `CCN1C[C@H](C)n2c(c(O)c3c(=O)n(Cc4ccc(F)c(Cl)c4)nc(C(=O)NC)c32)C1=O`, for which the Potency entry was “inactive”.

Take `Nc1nc(=S)c2[nH]cnc2[nH]1`: the Potency is 9.68 µM (active).

On to `CCC(=O)N1CCN(c2ccc(-n3c(=O)ccc4cnc5ccc(-c6cnc7ccccc7c6)cc5c43)cc2C(F)(F)F)CC1`, for which the Potency is 1.57 µM (active).

Regarding `C[C@]12CCC(=O)C=C1CC[C@@H]1[C@@H]2[C@@H](O)C[C@@]2(C)[C@H]1CC[C@]2(O)C(=O)CO`, the Potency result is “inactive”.

As for `CCCc1nn(C)c2c(=O)[nH]c(-c3cc(S(=O)(=O)N4CCN(C)CC4)ccc3OCC)nc12`, the Potency entry was “inactive”.

Regarding `FC(F)(F)c1ccc(/C=C/c2nc(COc3ccc(CCCCn4ccnn4)cc3)co2)cc1`, the Potency is 0.0172 µM (active).

Regarding `COc1cc(N2CCC(N3CCN(C)CC3)CC2)ccc1Nc1ncnc(Nc2ccccc2S(=O)(=O)C(C)C)n1`, the Potency result was “inactive”.

Consider `CC(C)Oc1ccc2c(=O)c(-c3ccccc3)coc2c1`, for which the Potency is 21.7 µM (active).

`COc1cc2c(cc1-c1c(C)noc1C)ncc1[nH]c(=O)n(C(C)c3ccccn3)c12` (configuration not stated): the Potency was 27.3 µM (active).

In the case of `CCN(CC)CCCC(C)Nc1c2ccc(Cl)cc2nc2ccc(OC)cc12` (configuration not stated), the Potency entry was “inactive”.

`Cc1nc2ccc(CN(C)c3ccc(C(=O)NC(CCC(=O)O)C(=O)O)s3)cc2c(=O)[nH]1` (configuration not stated): the Potency result is “inactive”.

`CC(C)C[C@H](NC(=O)[C@H](Cc1ccccc1)NC(=O)c1cnccn1)B(O)O`: the Potency is 0.0485 µM (active).

On to `O=c1c(-c2ccc(O)cc2)coc2cc(O)cc(O)c12`, for which the Potency entry is “inactive”.

Consider `CCCCc1oc2ccccc2c1C(=O)c1cc(I)c(OCCN(CC)CC)c(I)c1`, for which the Potency is 79.4 µM (active).

Turning to `COc1ccc2cc3[n+](cc2c1OC)CCc1cc2c(cc1-3)OCO2`, the Potency is 4.32 µM (active).

Take `Cn1c(=O)c(F)c(Nc2ccc(I)cc2F)c2c(=O)n(CC(O)CO)cnc21` (configuration not stated): the Potency entry was “inactive”.

For the compound `COc1c(C)c2c(c(O)c1C/C=C(\C)CCC(=O)OCCN1CCOCC1)C(=O)OC2`, the Potency entry is “inactive”.

`Cn1cc(-c2[nH]c3cc(NC(=O)[C@H](N)C4CCCCC4)cc4c3c2C=NNC4=O)cn1`: the Potency is 10.9 µM (active).
